TDP1 cell CPT = DT40-hTDP1 cell growth loss with CPT; 420,000 tested, 12% active; Potency, µM (doses to about 46.2 µM), for inactives: top-dose activity change, negative = growth inhibition, usual class: inhibitors; chicken DT40 Tdp1-/-;hTDP1 cells + 20 nM CPT, ATP luminescence, 48 h; note: nearly all actives have a fitted effect of over 55% in size
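Chicken DT40 Tdp1-/- cells complemented with human TDP1, 400 cells/well, exposed to compounds plus 20 nM camptothecin for at least 48 h at 37 C; viability read as ATP content by CellTiter-Glo luminescence.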
12-LOX inh = inhibitors of human 12S-lipoxygenase ALOX12. purified 12hLO, xylenol orange hydroperoxide absorbance. 580,000 tested, 1.1% active. Potency, µM (doses to about 108 µM), inactives show top-dose activity change, negative = inhibition, actives largely listed as inhibitors. P18054
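Purified human 12hLO at 150 nM in 25 mM Hepes, 0.01% Triton X-100, pH 7.0, preincubated 15 min at room temperature with compound. Reaction started with 40 uM arachidonic acid, 30 min at room temperature. Hydroperoxide measured by Fe-xylenol orange, 573/405 nm absorbance ratio.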
ELG1 DNA repair = ELG1-dependent DNA repair inhibition; HEK293T ELG1-luciferase reporter, luminescence, 16 h; DNA damage induced by 5-fluorouridine; 330,000 tested, 2.3% active; AID 504467; Potency, µM (top dose mostly 46.1 µM), for inactives: at the highest dose activity change, negative = inhibition, most hits filed as inhibitors; note: nearly all actives have a fitted effect of over 55% in size
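Reporter activity after DNA damage by 5-fluorouridine is monitored. Compound-treated cells incubate 16 hr at 37 °C, then ONE-Glo is added for 30 min before luminescence reading.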
VP16 counter = Gal4-VP16 reporter inhibition counter-screen; Drosophila S2 Gal4-VP16 UAS-luciferase, luminescence, 20 h; Potency, µM (doses to about 53.6 µM), for the others: at the top dose activity, negative = inhibition, actives largely listed as inhibitors; AID 2546; 310,000 tested, 3.5% active;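 note: Gal4-VP16 expression switched on by copper sulfate through the metallothionein promoter; nearly all actives have a fitted effect of over 50% in size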
RORgamma inh = ROR gamma (mouse) transcription inhibition | P51450 | Drosophila S2 Gal4-RORgamma UAS-luciferase reporter, 20 h | Potency, µM (titrated, usually from 53.6 µM), for the others: at the highest dose activity change, negative = inhibition, usual class: inhibitors | 310,000 tested, 5.4% active; note: nearly all actives have a fitted effect of over 60% in size
Target sequence (P51450 whole entry, looked up, the tested form may be a part): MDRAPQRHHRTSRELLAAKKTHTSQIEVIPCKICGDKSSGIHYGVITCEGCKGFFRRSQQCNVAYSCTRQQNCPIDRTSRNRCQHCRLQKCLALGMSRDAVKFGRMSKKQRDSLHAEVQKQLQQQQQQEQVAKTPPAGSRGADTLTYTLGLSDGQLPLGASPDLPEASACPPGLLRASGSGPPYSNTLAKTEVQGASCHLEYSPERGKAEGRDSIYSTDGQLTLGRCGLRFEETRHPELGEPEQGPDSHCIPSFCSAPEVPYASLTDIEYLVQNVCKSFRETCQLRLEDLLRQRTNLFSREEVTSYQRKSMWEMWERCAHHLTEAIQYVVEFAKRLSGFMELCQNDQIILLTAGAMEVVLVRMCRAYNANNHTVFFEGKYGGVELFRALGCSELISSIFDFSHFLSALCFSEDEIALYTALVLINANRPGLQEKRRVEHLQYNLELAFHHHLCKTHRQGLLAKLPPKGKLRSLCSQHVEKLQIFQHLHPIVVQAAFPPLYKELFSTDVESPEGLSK
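Luciferase reporter read in Schneider cells carrying Gal4-RORγ (mouse) and UAS-Photinus luciferase; cells given compound 1 h before 700 uM copper sulfate induction, then incubated 20 h at ambient temperature.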
DT40 TDP1 no CPT = qHTS for Inhibitors of human tyrosyl-DNA phosphodiesterase 1 (TDP1): qHTS in cells in absence of CPT. DT40 Tdp1-/- hTDP1 cells, no CPT, ATP luminescence, 48 h. Potency, µM (doses to about 46.2 µM), without a hit: at the highest dose activity change, negative = growth inhibition, most hits filed as inhibitors. 420,000 tested, 15% active; note: nearly all actives have a fitted effect of over 55% in size
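Readout: luminescence from CellTiter-Glo after 30 min in the dark at RT. Cells: DT40 Tdp1-/- with stable hTDP1, 400/well. Exposure: compounds alone, ≥48 hr, 37 °C.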
* = called active by the depositor; i = inactive; ? = inconclusive; / = not tested or not shown; [ ] = another dose, or the depositor's remark. The list is not random: actives were taken first. Their share in the collection is about 15%. Calls come from the whole dose curve; as a rule, active = well fitted curve in the direction sought with a large enough effect; inconclusive = small, poorly fitted or top-dose-only effect, or another doubt; inactive = no such curve, though single readings can be large; an effect the other way counts as inactive or inconclusive. % is set by controls: 0 for no effect and ±100 for the full control effect; potency is the fitted concentration of half-maximal effect.

SMILES	TDP1 cell CPT	12-LOX inh	ELG1 DNA repair	VP16 counter	RORgamma inh	DT40 TDP1 no CPT
C/C(=N\Nc1cc(N2CCOCC2)nc(C)n1)c1ccc(F)cc1	?	-10%	?	3%	-12%	?
COCCNC(=O)c1cc(-c2ccc(Cl)cc2)nc2ccccc12	/	-75%	/	/	/	/
COc1cc(NS(=O)(=O)c2cc(Br)cc3c2N(C(C)=O)C(C)C3)cc(OC)c1 (stereo not drawn)	13µM*	-3%	/	/	/	18µM*
C=C1CC(Cn2cc(Br)c(=O)[nH]c2=O)(c2ccc(-c3ccccc3)cc2)OC1=O (stereo not drawn)	0.033µM*	?	/	/	/	0.026µM*
Cc1cc(C)n2c(Nc3ccc4c(c3)OCCO4)c(-c3ccccn3)nc2n1	?	-6%	/	/	/	?
CCOc1ccccc1NC(=O)c1ccccc1-c1nc(-c2ccccc2OC)no1	16µM*	24%	18µM*	0%	38%	9.2µM*
COc1ccc(CCNC(=O)C2CCCN(c3ncnc4c3nc3n4CCCCC3)C2)c(OC)c1 (stereo not drawn)	?	16%	?	7%	19%	?
O=C(Nc1cccc(-n2cccn2)c1)C1CCCN1C(=O)C1CCCCC1 (stereo not drawn)	/	30%	/	/	/	/
O=C(CCc1cccs1)Nc1ccc(N2CCOCC2)cn1	/	-34%	/	/	/	/
CCN(CC)S(=O)(=O)c1ccc(C(=O)NCc2n[nH]c(=S)n2Cc2ccccc2)cc1	-8%	25µM*	-13%	-4%	-40%	-2%
Cc1nn(CC(=O)NNC(=S)NCC2CCCO2)c(C)c1Br (stereo not drawn)	-2%	i	4%	5%	9%	0%
C=CCNC(=S)Nc1ccccc1Cl	/	5%	/	/	/	/
O=C(CSc1nnc2ccccn12)N1CCN(Cc2ccccc2)CC1	/	-24%	/	/	/	/
Cc1nn(C(C)C(=O)N2CCCCC2)c(=O)c2c1sc1ccccc12 (stereo not drawn)	?	46%	3%	-5%	15%	21µM*
CCc1cccc(C)c1NC(=O)C(CC)Sc1nncn2c1cc1occc12 (stereo not drawn)	21µM*	-6%	/	/	/	21µM*
CS(=O)(=O)N1CCC(OC2CCN(C(=O)Cc3c[nH]c4ccccc34)CC2)CC1	/	31%	/	/	/	/
O=C(Nc1ccc(Br)cn1)c1ccc2nccnc2c1	13µM*	-3%	/	/	/	18µM*
Cc1nc(NC(=O)c2ccc(OCC(C)C)cc2)sc1Cc1ccc2c(c1)OCO2	?	-12%	-6%	?	?	16µM*
COC(=O)c1ccc(CSc2nc3ccccc3c(=O)n2CC(C)C)o1	?	0%	-21%	7%	-38%	?
CCOc1ccccc1NC(=O)c1nc2ccccc2nc1N1CCOCC1	/	-24%	/	/	/	/
Cn1cccc1/C=C(/C#N)C(N)=S	-5%	?	-24%	-14%	1%	-19%
CCOC(=O)c1[nH]c2ccccc2c1NC(=O)c1ccc(OCC)cc1	-8%	-8%	/	/	/	1%
CC(C)NC(=O)c1ccc(-n2c(-c3ccccc3)cc3c2CCCCC3)cc1	?	-10%	/	/	/	?
COc1ccc(N2CCN(C(=O)C(C)n3nc(C)c4sc5ccccc5c4c3=O)CC2)cc1 (stereo not drawn)	?	-22%	/	/	/	16µM*
COc1ccc(-c2cc(C[C@@H]3C[C@H](NCc4ccncc4)C3(C)C)no2)cc1	/	19%[176 µM]	/	/	/	/
Cc1cccc(N2CCN(c3nc4ccccc4c4nnc(C)n34)CC2)c1C	13µM*	-2%	/	/	/	12µM*
CCn1cc[n+](C)c1P(c1ccccc1)c1ccccc1	0.65µM*	40µM*	10%	?	?	0.013µM*
